Screening results as filed in PubChem BioAssay.
N370S GC: qHTS Assay for Inhibitors and Activators of N370S glucocerebrosidase as a Potential Chaperone Treatment of Gaucher Disease; Lysosomal acid glucosylceramidase (Homo sapiens), P04062; N370S GC spleen homogenate, 4MU-glucoside fluorescence; Potency, µM (titrated, usually from 59.4 µM), for the others: at the top dose activity change, negative = inhibition, usual class: inhibitors; 0.092% of 330,000 active; AID 2101, 2009;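 further: potency means the concentration at half of the fitted maximal effect; 0% = full enzyme activity and -100% = no enzyme basal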
TrxR1 substrate: qHTS Assay for Substrates of Mammalian Selenoprotein Thioredoxin Reductase 1 (TrxR1): qHTS. Thioredoxin reductase 1, cytoplasmic (Rattus norvegicus), O89049. purified TrxR1 substrate turnover, NADPH consumption readout. AID 588456, 2011. 0.01% of 390,000 active. Potency, µM (titrated, usually from 114 µM), inactives show top-dose activity change, negative = substrate turnover; further: potency means the concentration at half of the fitted maximal effect; on the % scale 0 is the no-effect control and ±100 the full control effect; nearly all actives have a fitted effect of over 50% in size
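Rat TrxR1, dispensed at 90 nM, was prereduced with 400 uM NADPH (final) for 5 min at ~22 deg C, then incubated with compound 15 min before 400 uM selenite. A first-read NADPH fluorescence drop versus no-compound background flagged substrates.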
AT treatment: qHTS Assay for Identifying a Potential Treatment of Ataxia-Telangiectasia. F2112 A-T fibroblasts, KAP-1 phosphorylation AlphaLISA; neocarzinostatin DNA damage 30 min before lysis. Potency, µM (titrated, usually from 57.5 µM), for the others: at the top dose activation, hits mostly activators. 0.19% of 320,000 active. AID 485349, 2010; further: potency means the concentration at half of the fitted maximal effect; % of control where 0% means no effect; nearly all actives have a fitted effect of over 45% in size
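hTERT-immortalized A-T patient fibroblasts (F2112), 500 cells/well in OPTI-MEM, 1% FBS, got compounds for 60 min, then NCS for 30 min at 37C. Lysates were then assayed for phospho-KAP-1 by AlphaLISA (anti-pKAP1 donor, anti-KAP1 acceptor beads), 6 hr at 25C.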
Akt phos inh: HTS Assay for Inhibitors of Akt Phophorylation: Primary Screen; 0.32% of 360,000 active; activity change, % for hits at 50 µM; Neuro2A IGF-stimulated pAkt S473 HTRF, 20 min; hits give low values; in the data active means activity change below about -80%; inconclusive means mostly about -51% to -80%; further: on the % scale 0 is the no-effect control and ±100 the full control effect
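Neuro2A cells (4,500/well, DMEM with 0.5% FBS) were treated with compound at a single 50 µM final concentration, stimulated with 6 nM IGF for 20 min at 37 °C, and lysed. Phospho-Akt Ser473 was read by HTRF as 665/615 ratio ×10^4.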
Pin1 inhibitor: qHTS Assay to Find Inhibitors of Pin1. 0.009% of 390,000 active. Potency, µM (highest dose often 115 µM), inactives show top-dose activity, negative = inhibition, usual class: inhibitors. AID 504891, 2011. Pin1 FP peptide displacement, HiFluor488, 10 min. Peptidyl-prolyl cis-trans isomerase NIMA-interacting 1 (Homo sapiens), Q13526; active means well fitted inhibition curve with a large enough effect in the polarisation, with a control signal flat, not every such curve was filed as active; inconclusive means small, poorly fitted or top-dose-only effect, or effect the other way, or a change in a side signal; inactive means no such curve, though single readings can be large or run the other way; the % refers to the polarisation; further: potency means the concentration at half of the fitted maximal effect; on the % scale 0 is the no-effect control and ±100 the full control effect
Target sequence (Q13526 whole entry, looked up): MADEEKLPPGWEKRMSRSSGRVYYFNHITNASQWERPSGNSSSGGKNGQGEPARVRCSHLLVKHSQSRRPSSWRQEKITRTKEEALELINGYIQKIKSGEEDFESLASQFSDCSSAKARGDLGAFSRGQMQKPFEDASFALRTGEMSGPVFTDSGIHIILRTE
rTrxR1 inhibitor: qHTS Assay for Inhibitors of Mammalian Selenoprotein Thioredoxin Reductase 1 (TrxR1): qHTS; recombinant rTrxR1, NADPH fluorescence consumption, selenite substrate; Potency, µM (top dose mostly 114 µM), for inactives: at the highest dose activity change, negative = inhibition, usual class: inhibitors; 1% of 390,000 active; AID 588453, 2011; further: potency means the concentration at half of the fitted maximal effect; on the % scale 0 is the no-effect control and ±100 the full control effect; nearly all actives have a fitted effect of over 65% in size
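Rat TrxR1 (90 nM in the dispensed reagent) was pre-reduced with 400 uM NADPH for 5 min at room temperature, then incubated with compound for 15 min. After 400 uM selenite was added, NADPH fluorescence (Ex 340/Em 450 nm) was followed for 8 min.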
Starred values were filed as active, the others as inactive; i = inactive; ? = inconclusive; / = not tested or not shown; [ ] = dose if it differs, or a comment. Hits are enriched below; roughly 1.4% of the tested compounds scored in any of these assays. Unless noted, the call rests on the fitted dose curve; in most records, active means well fitted curve in the direction sought with a large enough effect; inconclusive means small, poorly fitted or top-dose-only effect, or another doubt; inactive means no such curve, though single readings can be large; an effect the other way counts as inactive or inconclusive.

SMILES	N370S GC	TrxR1 substrate	AT treatment	Akt phos inh	Pin1 inhibitor	rTrxR1 inhibitor
Cc1nc(SCC(=O)Nc2ccccc2)c2oc3ccccc3c2n1	-1.6%	0.2%	12.2%	-115.5%*	5.2%	10.8%
O=c1c2ccccc2nc2sc(NCc3ccc([S+](=O)([O-])c4ccccc4)cc3)nn12	/	/	/	/	-2.2%	/
COc1ccc(C(O)(CCN2CCCCC2)C2CCCCC2)cc1 (stereo not given)	-2.0%	14.9%[57.1 µM]	0.0%	i	-7.3%	2.82µM*
O=C(Nc1ccccc1N1CCCC1)c1ccccc1F	19.9%	-1.2%	15.2%	i	1.5%	20.9%
Cc1cccc(C)c1NC(=O)COC(=O)c1cc(=O)c2ccccc2o1	-4.3%	-3.1%	3.55µM*	i	-2.7%	16.5%
CCOC(=O)c1c(C)oc2c1c1c(c3ccccc32)OCN(Cc2cccnc2)C1	-9.5%	2.1%	-11.2%	i	-8.9%	1.41µM*
Cc1ccc(S(=O)(=O)N2CCCC2C(=O)OCc2ccco2)cc1 (stereo not given)	7.4%	9.6%	-6.1%	i	?	7.94µM*
Cc1cccc(NC(=O)CSc2nc3c(oc4ccccc43)c(=O)n2-c2ccccc2)c1C	/	1.5%	/	/	29.1%	15.7%
O=C(CNC(=O)C(c1ccccc1)c1ccccc1)OCC(=O)c1ccc2ccccc2c1	/	-7.4%	/	/	19.1%	18.0%[0.0914 µM]
CCOC(=O)/C(C)=N/Nc1nc(-c2ccc(NC(C)=O)cc2)cs1	-8.5%	-14.8%	16.9%	i	8.3%	56.2µM*
Nc1ncnc2nc(SCc3ccccc3)[nH]c12	5.5%	5.4%	10.2%	-113.0%*	4.4%	17.7%
COc1ccc(-c2nc3cnc(N(C)C)nc3n(CCC#N)c2=O)cc1	14.6%	/	/	/	/	/
Cc1c(OC(=O)c2ccc([N+](=O)[O-])cc2)c2c(c[n+]1C)COC(C)(C)OC2	2.2%	0.4%	-7.6%	i	?	44.7µM*
Cc1cc(-c2ccc(S(=O)(=O)Nc3cc(Cl)ccc3C)s2)on1	/	-2.0%[57.1 µM]	/	/	?	0.9%[57.1 µM]
COc1ccc(Cl)cc1S(=O)(=O)NCc1ccc2c(c1)CCN2C(=O)c1cccc(C)c1	/	-2.6%[57.1 µM]	/	/	5.9%	4.1%[57.1 µM]
Cc1oc(-c2cccs2)nc1CS(=O)CC(=O)NC1CCCCCC1 (stereo not given)	-1.5%	4.6%[57.1 µM]	11.8%	i	-3.4%	5.01µM*
Cc1ccc2sc(N(CCCN(C)C)C(=O)CCS(=O)(=O)c3ccccc3)nc2c1C	?	2.5%	6.6%	i	-2.3%	17.8µM*
CCN(Cc1ccccc1)c1ccc(Br)cn1	/	/	/	/	-4.2%	/
COc1cc(F)c(S(=O)(=O)N2CCCN(S(=O)(=O)c3cccc(NC(C)=O)c3)CC2)c(F)c1	/	/	/	/	1.0%	/
CC(C)(C)c1nc(S(=O)(=O)c2ccc(Cl)cc2)c(N2CCOCC2)o1	-13.8%	1.8%[57.1 µM]	-0.5%	i	-4.9%	?
O=[N+]([O-])c1ccccc1/C=C/c1ccnc2ccccc12	/	-7.1%	/	/	/	7.3%
COc1cc(-c2c(-c3ccc4c(c3)OCO4)noc2-c2ccsc2)cc(OC)c1OC	/	-4.4%	/	/	/	-4.9%
CN1CC(=O)N(CC(=O)Nc2cccc(C#N)c2)c2ccccc2C1=O	/	-9.3%[57.1 µM]	/	/	-8.0%	-3.4%[57.1 µM]
COc1ccccc1/C=C/c1ccnc2ccccc12	/	3.7%	/	/	/	-10.0%[0.0914 µM]
O=C(C1=C(O)C(=O)N(CCN2CCOCC2)C1c1cccs1)c1cc2ccccc2o1 (stereo not given)	/	-0.6%	/	i	13.0%	56.2µM*
